Measurements reported in PubChem BioAssay.
Results filed as inconclusive are left out. Activity calls are given as the source filed them.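 The calls were made as follows, unless noted: active = viability at or below 10% of carrier control in both of two separate runs; inconclusive = viability at or below 10% in only one of the two runs; inactive = the rest.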

Experiments:
[1] = Her2 expression decrease, cell viability multiplex – SKBR3 breast tumor cells, AlphaScreen, ATP viability, primary screen (AID 461;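 active = Her2 level under about 52% in both replicate screens, with viability over 70% of control, limit read from the data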;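 as to Her2 level: lower value means less Her2 protein in the cells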;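 as to viability: percent of carrier control wells set as 100% viability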); conditions: SKBR3 Her2 protein level, 18-24 h, measured here: SKBR3 viability, ATP luminescence, at 10 µM
[2] = molecular target: Receptor tyrosine-protein kinase erbB-2 (Homo sapiens) (UniProt P04626); assay: as above; conditions: 18-24 h, at 10 µM, stronger effect = lower value
[3] = reduced viability of SK-BR-3 breast cancer cells – cell-based, 24 h, human, pilot screen (AID 572); conditions: SK-BR-3 viability, CellTiter-Glo luminescence, at 10 µM, stronger effect = lower value;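 also: compound exposure lasted between 18 and 24 h rather than exactly 24 h; 100% = carrier-treated control wells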
[4] = HUVEC growth inhibition – cell-based, human, primary screen (AID 575;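 active = viability at or below 30% in both replicate assays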;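 also: 100% = median of untreated cell wells with 0.1% DMSO on each plate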); conditions: HUVEC proliferation, CellTiter-Glo luminescence, 72 h; at 10 µM; stronger effect = lower value
[5] = H69AR cell proliferation blockers – human, duplicate replicates, primary screen (AID 580;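 active = viability at or under a set limit in both replicates, limit being median viability minus 3 SD, cut at about 48% in these data, passing the limit was not always enough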;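 also: 100% = mean luminescence of untreated wells and 0% = no signal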); conditions: H69AR lung tumor cells viability, ATP luminescence, 72 h; at 10 µM; stronger effect = lower value
[6] = MRP1 drug-resistance reversers in H69AR cells – cell-based, doxorubicin co-treatment, pilot screen (AID 601;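 active = viability loss from added drug above about 55%, and viability with drug at most 40%, in both replicates, limit read from the data, passing the limit was not always enough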); conditions: CellTiter-Glo, 72 h, at 10 µM; for differential viability (reversal): stronger effect = higher value
[7] = yeast transport mutant growth inhibition pilot in 384-well plates, post-Golgi transport modulator project (AID 636; in the data active = inhibition above about 31%); conditions: absorbance 615 nm, about 18 h, stronger effect = higher value
[8] = growth suppression of yeast trafficking mutant, preliminary HTS, modulators of trafficking downstream of Golgi apparatus project, 1536-format plate, OD 615 nm (AID 637; in the data active = inhibition above about 30%); conditions: yeast transport mutant growth, absorbance 615 nm, 18 h; stronger effect = higher value
[9] = S. cerevisiae growth inhibition in permissive medium (OD615), pilot counter-assay for S. cerevisiae lifespan shortening project, permissive growth control (AID 705;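 active = growth inhibition above 25% in both replicates, a cutoff set 3 SD above the mean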); conditions: OD615, 24 h, at 10 µM, stronger effect = higher value
[10] = S. cerevisiae growth inhibition in restrictive medium, OD615, pilot screen, restrictive growth control, yeast lifespan reduction project (AID 706;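 active = growth inhibition above a set limit, 3 SD over mean compound inhibition, in both replicates, cut at about 43% in these data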;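 also: modified DeaD lifespan yeast strain shifted to restrictive glucose medium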); conditions: OD615, 48 h, at 10 µM, stronger effect = higher value
[11] = doxorubicin toxicity protection in MRP-1 cells – H69AR cells, CellTiter-Glo, duplicate, MRP-1 activator project, pilot screen (AID 807;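 active = viability increase at or above a cutoff of the median across tested compounds plus 3 SD, cut at about 8.5% in these data, passing the limit was not always enough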;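 also: compound pretreatment 18-22 h then 72 h combined with doxorubicin; 0% = doxorubicin alone and 100% = vehicle without doxorubicin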); conditions: H69AR viability with doxorubicin, CellTiter-Glo luminescence; at 10 µM; stronger effect = higher value
[12] = viability of HCT116 without oncogenic beta-catenin – human colon tumor cells, pilot screen (AID 823;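 active = cell viability at or below a set limit in both duplicate runs, the limit being the all-compound median minus 4 SD, cut at about 23% in these data, passing the limit was not always enough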;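 also: 0% = wells killed by 20 µM Hyamine and 100% = untreated DMSO cell wells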); conditions: HCT116 beta-catenin knockout viability, CellTiter-Glo, 60 h; at 10 µM; stronger effect = lower value
[13] = viability of PTEN-null HCT116 cells – cell-based, HCT116 clonal line, CellTiter-Glo, pilot screen (AID 824;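 active = viability at or below 27.92% in each of two runs, the all-compound median minus 4 SD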;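 also: 0% = 20 µM Hyamine control and 100% = vehicle cell control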); conditions: HCT116 PTEN-deleted viability, 60 h, at 10 µM, stronger effect = lower value
[14] = RAM pathway blockade in budding yeast – dse1pr::URA3 reporter, 5-FOA selection, pilot screen (AID 869;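 active = inhibition over a set limit, the all-compound mean plus 3 SD, in both replicate runs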;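 also: 0% = DMSO wells with no growth and 100% = 10 µM 1-NA-PP1 with full growth; RAM network block rescues cells from 5-FOA so hits raise OD615 growth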); conditions: S. cerevisiae dse1pr::URA3 5-FOA growth, OD615, 2 d; at 10 µM; stronger effect = higher value; strain carries analog-sensitive mutant Cbk1 kinase
[15] = RAM signaling pathway blockade in yeast – S. cerevisiae, Pdr1DBD-CYC8 efflux-inhibited sensitized strain, primary screen (AID 1298;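 active = RAM network inhibition above 8.4% in each of two replicates, 3 SD over the compound average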;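 also: 0% = DMSO untreated cells without growth and 100% = 10 µM 1-NA-PP1 full growth; higher means more yeast growth rescued from 5-FOA killing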); conditions: S. cerevisiae cbk1-as DSE1-URA3 strain, 5-FOA growth OD615, 2 d; at 50 µM; stronger effect = higher value
[16] = H69AR cells + 2 uM doxorubicin, measured here: viability with 2 uM doxorubicin, stronger effect = lower value
[17] = H69AR cells, compound alone cytotoxicity

Chain of Receptor tyrosine-protein kinase erbB-2 (Homo sapiens) (P04626 whole entry, looked up): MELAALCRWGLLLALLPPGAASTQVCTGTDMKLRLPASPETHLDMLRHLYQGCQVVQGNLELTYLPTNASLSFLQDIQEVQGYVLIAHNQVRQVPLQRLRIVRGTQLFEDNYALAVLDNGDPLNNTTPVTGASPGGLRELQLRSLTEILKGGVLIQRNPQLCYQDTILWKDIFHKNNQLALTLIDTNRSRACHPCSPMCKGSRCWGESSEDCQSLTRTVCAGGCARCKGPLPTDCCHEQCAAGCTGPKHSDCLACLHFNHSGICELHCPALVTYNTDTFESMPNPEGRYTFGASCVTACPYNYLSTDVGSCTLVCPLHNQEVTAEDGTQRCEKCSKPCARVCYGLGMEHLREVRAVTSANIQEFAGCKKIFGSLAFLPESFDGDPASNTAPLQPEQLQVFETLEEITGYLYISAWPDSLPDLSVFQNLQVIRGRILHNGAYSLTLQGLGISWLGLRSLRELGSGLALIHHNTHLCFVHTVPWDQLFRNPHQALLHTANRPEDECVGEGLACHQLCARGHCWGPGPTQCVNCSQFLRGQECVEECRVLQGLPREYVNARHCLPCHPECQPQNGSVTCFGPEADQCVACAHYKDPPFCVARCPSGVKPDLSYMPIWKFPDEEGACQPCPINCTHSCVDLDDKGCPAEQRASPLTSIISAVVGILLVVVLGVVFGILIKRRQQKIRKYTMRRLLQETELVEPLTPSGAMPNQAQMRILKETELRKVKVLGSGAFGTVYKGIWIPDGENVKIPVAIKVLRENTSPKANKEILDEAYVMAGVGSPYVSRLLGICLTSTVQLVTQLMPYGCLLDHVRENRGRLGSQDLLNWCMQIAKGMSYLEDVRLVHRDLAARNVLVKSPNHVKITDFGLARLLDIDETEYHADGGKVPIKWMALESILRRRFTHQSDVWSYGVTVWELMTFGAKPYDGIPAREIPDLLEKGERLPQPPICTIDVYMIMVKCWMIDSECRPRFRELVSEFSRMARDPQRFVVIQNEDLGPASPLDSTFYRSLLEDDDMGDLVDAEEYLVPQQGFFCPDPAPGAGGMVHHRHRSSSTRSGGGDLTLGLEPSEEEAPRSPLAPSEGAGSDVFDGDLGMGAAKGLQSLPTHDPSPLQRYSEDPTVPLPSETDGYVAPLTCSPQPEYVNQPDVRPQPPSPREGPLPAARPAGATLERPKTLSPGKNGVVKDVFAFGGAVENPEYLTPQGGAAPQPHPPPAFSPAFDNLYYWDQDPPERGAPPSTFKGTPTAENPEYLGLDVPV

Compound | viability [1] | Her2 level [2] | viability [3] | viability [4] | viability [5] | differential viability (reversal) ([6]; H69AR cells + 2 uM doxorubicin) | viability [6, 16] | viability [6, 17] | inhibition [7] | inhibition [8] | growth inhibition [9] | growth inhibition [10] | viability increase [11] | viability [12] | viability [13] | inhibition [14] | RAM network inhibition [15]
CCOC(=O)c1[nH]c(C)c(C(=O)Nc2ccc(Cl)cc2)c1C | 88.5% | 109% (inactive) | 88.5% (inactive) | 73.3% (inactive) | 85.9% (inactive) | -7.14% (inactive) | 93% | 85.9% | 1.92% (inactive) | 0.17% (inactive) | -1.96% (inactive) | 2.55% (inactive) | 2.64% (inactive) | 96.7% (inactive) | 95.2% (inactive) | 1.79% (inactive) | 3.1% (inactive)
CCCCn1c(SCC(=O)OCC)nc2c1c(=O)[nH]c(=O)n2C | 100% | 93% (inactive) | 100% (inactive) | 96.8% (inactive) | 97.3% (inactive) | 0.46% (inactive) | 96.8% | 97.3% | -2.53% (inactive) | 0.33% (inactive) | 0.935% (inactive) | 1.66% (inactive) | -2.5% (inactive) | 94.4% (inactive) | 91.6% (inactive) | 1.31% (inactive) | 0.35% (inactive)
CC(=O)c1ccc(NC(=O)C2CCN(S(=O)(=O)c3cccc4cccnc34)CC2)cc1 | 97.5% | 117% (inactive) | 97.5% (inactive) | 100% (inactive) | 84.3% (inactive) | -5.16% (inactive) | 89.4% | 84.3% | -2.67% (inactive) | -5% (inactive) | -5.1% (inactive) | -5.57% (inactive) | -1.12% (inactive) | 107% (inactive) | 99.8% (inactive) | 1.35% (inactive) | 8.91% (inactive)
CC(C)(C)SCCNC(=O)CN1C(=O)c2ccccc2S1(=O)=O | 97% | 92.5% (inactive) | 97% (inactive) | 101% (inactive) | 106% (inactive) | 8.94% (inactive) | 97.4% | 106% | -4.67% (inactive) | 0.82% (inactive) | -13% (inactive) | -6.21% (inactive) | -0.57% (inactive) | 103% (inactive) | 99.8% (inactive) | 1.42% (inactive) | 4.44% (inactive)
CCn1cc(C(=O)N2CCOCC2)c(=O)c2cc(S(=O)(=O)N(C)C3CCCCC3)ccc21 | 84% | 89% (inactive) | 84% (inactive) | 108% (inactive) | 106% (inactive) | 19.7% (inactive) | 86.7% | 106% | 0.26% (inactive) | 0.5% (inactive) | -13.6% (inactive) | -19.3% (inactive) | -1.73% (inactive) | 100% (inactive) | 95.8% (inactive) | 0.85% (inactive) | 2.09% (inactive)
CCCCN(CC)CCNC(=O)c1cc2c(C)nc3ccccc3c2o1 | 91% | 95.5% (inactive) | 91% (inactive) | 63.6% (inactive) | 85.3% (inactive) | 2.99% (inactive) | 82.4% | 85.3% | -5.73% (inactive) | -4.43% (inactive) | 10% (inactive) | 1.23% (inactive) | -3.49% (inactive) | 75% (inactive) | 84% (inactive) | 0.07% (inactive) | 2.07% (inactive)
COc1ccc(OC)c(S(=O)(=O)N2CCN(c3c(C)cccc3C)CC2)c1 | 100% | 86% (inactive) | 100% (inactive) | 79.5% (inactive) | 86.9% (inactive) | 3.56% (inactive) | 83.4% | 86.9% | -8.53% (inactive) | 2.33% (inactive) | 0.405% (inactive) | 6.42% (inactive) | -2.38% (inactive) | 68% (inactive) | 82.5% (inactive) | 1.79% (inactive) | 6.46% (inactive)
Cc1cccc(-n2ncc3c(N4CCC5(CC4)OCCO5)ncnc32)c1 | 106% | 92.5% (inactive) | 106% (inactive) | 76% (inactive) | 42.6% (active) | -11.1% (inactive) | 53.8% | 42.6% | -4.4% (inactive) | -9.33% (inactive) | -2.87% (inactive) | -15.6% (inactive) | -7.22% (inactive) | 78% (inactive) | 59.5% (inactive) | 1.75% (inactive) | 3.86% (inactive)
CC1(C)CC(=O)C(C=NCCO)=C(O)C1 | 100% | 97.5% (inactive) | 100% (inactive) | 113% (inactive) | 91.2% (inactive) | 2.35% (inactive) | 88.9% | 91.2% | -6.08% (inactive) | 5.83% (inactive) | 5.08% (inactive) | -3.12% (inactive) | 1.5% (inactive) | 102% (inactive) | 101% (inactive) | 1.19% (inactive) | 2.26% (inactive)
CCOCCn1c(CN2CCN(CC)CC2)nc2c1c(=O)n(C)c(=O)n2C | 121% | 109% (inactive) | 121% (inactive) | 94.2% (inactive) | 91.8% (inactive) | 4.7% (inactive) | 87.1% | 91.8% | -1.6% (inactive) | -4.33% (inactive) | 5.99% (inactive) | 1.91% (inactive) | -1.7% (inactive) | 103% (inactive) | 97.6% (inactive) | 1.31% (inactive) | -1.34% (inactive)
O=C(Nc1c(C(=O)NCc2ccco2)cnn1-c1ccccc1)c1ccc(F)cc1 | 95.5% | 116% (inactive) | 95.5% (inactive) | 91.9% (inactive) | 96.9% (inactive) | 4.25% (inactive) | 92.6% | 96.9% | -0.26% (inactive) | -6% (inactive) | -0.04% (inactive) | 13.1% (inactive) | -5.34% (inactive) | 101% (inactive) | 96.8% (inactive) | -0.12% (inactive) | 0.53% (inactive)
COc1ccccc1-c1nnc(SCC(=O)NC2CCCCC2)o1 | 83% | 72.5% (inactive) | 83% (inactive) | 89.7% (inactive) | 87.8% (inactive) | -0.34% (inactive) | 88.2% | 87.8% | 6.13% (inactive) | 1.31% (inactive) | 1.35% (inactive) | 10.7% (inactive) | -3.27% (inactive) | 94.6% (inactive) | 94.5% (inactive) | -0.42% (inactive) | 3.73% (inactive)
CCN(CC)C(=O)Cn1ncc2c1-c1ccccc1OC2 | 84.5% | 112% (inactive) | 84.5% (inactive) | 98.3% (inactive) | 100% (inactive) | 15.7% (inactive) | 84.7% | 100% | -0.64% (inactive) | 1.33% (inactive) | -13.3% (inactive) | -11.6% (inactive) | 0.84% (inactive) | 105% (inactive) | 100% (inactive) | 2.26% (inactive) | -2.31% (inactive)
Cc1noc(/C=C/N(C)C)c1S(=O)(=O)N1CCc2ccccc21 | 99% | 106% (inactive) | 99% (inactive) | 67.4% (inactive) | 75.7% (inactive) | -20.2% (inactive) | 95.9% | 75.7% | 0.13% (inactive) | -3.83% (inactive) | -22.4% (inactive) | -28.7% (inactive) | -6.84% (inactive) | 84.4% (inactive) | 68.7% (inactive) | 1.65% (inactive) | 10% (inactive)
C=C(C)Cn1c(N2CC(C)CC(C)C2)nc2c1c(=O)[nH]c(=O)n2C (stereo not drawn) | 84% | 86% (inactive) | 84% (inactive) | 96.2% (inactive) | 83.2% (inactive) | -11.8% (inactive) | 95.1% | 83.2% | -4.93% (inactive) | 1% (inactive) | -5.73% (inactive) | 0.695% (inactive) | -5.11% (inactive) | 78.3% (inactive) | 81.2% (inactive) | 1.05% (inactive) | 1.9% (inactive)
CCC1CCCCN1CCNS(=O)(=O)c1ccc2c(c1)oc(=O)n2C (stereo not drawn) | 91.5% | 84.5% (inactive) | 91.5% (inactive) | 79.8% (inactive) | 85.2% (inactive) | 0.025% (inactive) | 85.1% | 85.2% | -1.28% (inactive) | 0.67% (inactive) | -0.855% (inactive) | -5.11% (inactive) | -2.8% (inactive) | 97.9% (inactive) | 95.1% (inactive) | 2.01% (inactive) | -1.43% (inactive)
CCOc1ccc(C2CC(c3cccc(OC)c3)Nc3nc(N)nn32)cc1 (stereo not drawn) | 91.5% | 114% (inactive) | 91.5% (inactive) | 95.8% (inactive) | 90.7% (inactive) | -2.32% (inactive) | 93% | 90.7% | 3.85% (inactive) | 5.5% (inactive) | 5.33% (inactive) | 13.6% (inactive) | -0.23% (inactive) | 99% (inactive) | 87.1% (inactive) | 1.65% (inactive) | 4.8% (inactive)
COC(=O)CSc1nc2nc(C)cc(C)n2n1 | 99% | 96.5% (inactive) | 99% (inactive) | 88.8% (inactive) | 99.7% (inactive) | 5.46% (inactive) | 94.3% | 99.7% | -3.73% (inactive) | 3.17% (inactive) | -2.5% (inactive) | 1.47% (inactive) | -0.51% (inactive) | 97.7% (inactive) | 91.2% (inactive) | 2.01% (inactive) | 2.93% (inactive)
Cc1n[nH]c(C)c1N1C(=O)c2cccc3cc(Br)cc(c23)C1=O | 74.5% | 79% (inactive) | 74.5% (inactive) | 85.5% (inactive) | 81.1% (inactive) | -1.29% (inactive) | 82.4% | 81.1% | 0.26% (inactive) | -4% (inactive) | -11.5% (inactive) | -11.6% (inactive) | -2.41% (inactive) | 107% (inactive) | 101% (inactive) | 3.01% (inactive) | 4.68% (inactive)
